Compound activity (PubChem)
Mcl1 Noxa PPI: disrupts binding of human Mcl-1 to Noxa peptide; Q07820; TR-FRET Mcl-1/Noxa peptide binding, 2 h; inhibition, % at 21.7 µM; AID 1022; 220,000 tested, 1.5% active;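 active = compounds that cut the protein-peptide binding signal by more than 50% relative to plate controls in a single-dose test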;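 note: His-tagged Mcl-1 with rhodamine Noxa BH3 peptide and terbium anti-His antibody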
Mcl-1 Bim block: disrupts Bim peptide binding to human Mcl-1; Q07820; Bead-based flow cytometry, Bim peptide-Mcl-1 binding; inhibition, % at 10 µM; 190,000 tested, 0.1% active; in the data active = inhibition above about 40%
Mcl1-Bid inh: disrupts binding of human Mcl-1 to Bid peptide; Q07820; TR-FRET Mcl-1/Bid-Dy647 peptide binding, 1536-well; inhibition, % at 21.7 µM; 220,000 tested, 0.97% active;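 active = compounds that cut the binding signal by more than half at the single screening dose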;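 note: His-tagged Mcl-1 with europium anti-His antibody binding Bid BH3 peptide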
14-3-3 Bad inh: disrupts binding of bovine 14-3-3 zeta to phospho-Bad peptide | P63103 | TR-FRET 14-3-3zeta/Dy647-pBad peptide displacement, 1 h | inhibition, % at 21.7 µM | 220,000 tested, 0.71% active | AID 781;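 active = inhibition above about 70%, limit read from the data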
Target sequence (P63103 whole entry, looked up): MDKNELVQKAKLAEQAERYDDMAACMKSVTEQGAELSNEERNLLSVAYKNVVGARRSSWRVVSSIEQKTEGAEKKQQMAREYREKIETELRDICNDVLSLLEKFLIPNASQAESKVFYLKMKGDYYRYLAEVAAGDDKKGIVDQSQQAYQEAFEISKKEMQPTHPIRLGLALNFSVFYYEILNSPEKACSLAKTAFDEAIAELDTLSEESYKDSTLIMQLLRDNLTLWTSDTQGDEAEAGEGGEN
Calpain2 inh: calpain II (pig) inhibition | purified calpain II, fluorogenic peptide substrate, 30 min | inhibition, % at 16 µM | 220,000 tested, 0.37% active | AID 1236;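 active = inhibition above about 50%, limit read from the data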
NCF1 inh: p47phox (human) inhibition. P14598. p47phox/p22phox peptide binding, fluorescence polarization, 2 h. inhibition, % at 24.7 µM. 220,000 tested, 0.53% active;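 active = inhibition above about 30%, limit read from the data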
Target sequence (P14598 whole entry, looked up): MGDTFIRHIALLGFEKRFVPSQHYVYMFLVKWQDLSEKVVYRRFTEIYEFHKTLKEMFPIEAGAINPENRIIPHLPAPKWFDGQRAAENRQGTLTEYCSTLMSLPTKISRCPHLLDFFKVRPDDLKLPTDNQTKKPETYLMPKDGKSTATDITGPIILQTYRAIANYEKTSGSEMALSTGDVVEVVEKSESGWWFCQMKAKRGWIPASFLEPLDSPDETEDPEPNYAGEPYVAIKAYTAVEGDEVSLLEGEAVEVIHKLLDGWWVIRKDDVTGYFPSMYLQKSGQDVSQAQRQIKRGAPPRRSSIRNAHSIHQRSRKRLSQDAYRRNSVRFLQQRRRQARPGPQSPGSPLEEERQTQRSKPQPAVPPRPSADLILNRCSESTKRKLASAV
Each line names hits and unclear results; the compound was inactive in the other large screens; [ ] = remark or other dose. The list is not random: actives were taken first. Their share in the collection is about 3.4%.

CCN(CC)c1nc2c3c(nc4c(c3c1C#N)CC(=O)N4c1ccc(Cl)cc1)NC(C)=N2	Mcl1 Noxa PPI 82
O=C(NCc1ccccn1)c1ccc([N+](=O)[O-])cc1	none
O=C1COc2ccc(C(=O)COC(=O)c3sc4ccccc4c3Cl)cc2N1	none
CCN(CC)c1ccc(NC(=O)CCNC(=O)c2ccco2)cc1	Mcl1 Noxa PPI 79
COc1ccc(NC(=O)NCCCN2CCN(c3ccccc3F)CC2)cc1	Mcl1 Noxa PPI 56 (no result: Mcl-1 Bim block)
O=C(COC(=O)CCN=C1NS(=O)(=O)c2ccccc21)NC1CCCCCCC1	none (no result: Mcl-1 Bim block)
COc1cc(/C=N/Nc2nc(N3CCCC3)nc(N3CCCC3)n2)ccc1OCc1ccccc1F	none (no result: Mcl-1 Bim block)
Brc1ccc2c(c1)C(c1cccs1)=NNC(c1cccnc1)=N2	none
Cc1occc1C(=O)NNC(=O)NC12CC3CC(CC(C3)C1)C2	NCF1 inh 36
Cc1cc(C)cc(-n2nnnc2SCC(=O)Nc2cccc(NC(=O)c3ccco3)c2)c1	none
Cc1ccc(NC(=S)NNC(=O)CSc2nc3ccccc3c(=O)n2-c2ccc(C)cc2)cc1	none
CC(C)Sc1cc(N2CCOCC2)nc(-c2ccc(Cl)cc2)n1	none
O=C(COC(=O)c1cc(Cl)ccc1[N+](=O)[O-])NCc1ccc(Cl)cc1Cl	Calpain2 inh 57.1
CC1COc2c(N3CCN(C)CC3)c(F)cc3c(=O)c(C(=O)O)cn1c23 (stereo unspecified)	none (no result: Mcl-1 Bim block)
COc1ccccc1CCc1nnc(CCC(=O)N(C)Cc2cccc3ncccc23)o1	none
O=C(Cc1ccccc1)Nc1ccc(N2CCCC2)cc1	Mcl1 Noxa PPI 82 (no result: 14-3-3 Bad inh)
c1ccc(-c2cn(-c3ccccc3)c3ncnc(N4CCCCC4)c23)cc1	Calpain2 inh 53
O=C(Nc1ccc(N2CCCCCC2)cc1)c1ccccc1Cl	Mcl1 Noxa PPI 52
Cc1ccc(S(=O)(=O)N2C(=O)/C(=C3\SC(=S)NC3=O)c3ccccc32)cc1	Mcl1 Noxa PPI 70 (no result: Mcl-1 Bim block)
Cc1nc(SCC(=O)Nc2ccc3c(c2)OCCO3)c2oc3ccccc3c2n1	none
CC(=O)Nc1cc2cc(NS(=O)(=O)c3ccc(C)cc3)ccc2oc1=O	none (no result: Mcl-1 Bim block)
COc1cccc(CNc2ccc(F)c(Cl)c2)c1	14-3-3 Bad inh 78
O=C(CSc1ccccn1)N/N=C/c1ccccc1[N+](=O)[O-]	14-3-3 Bad inh 83.8[fluorescence artefact?]
c1ccc(-c2nc3ccccc3c3nncn23)cc1	NCF1 inh 35
COc1cccc2c1nc(C)c1cc(C)oc12	Mcl1-Bid inh 99
CC(=O)c1c(C)nc(-c2ccc(Cl)cc2)nc1N=CN(C)C	14-3-3 Bad inh 84.3
Cn1c(-c2ccc(F)cc2)cnc1NCc1cccc(F)c1	14-3-3 Bad inh 78.6
COc1cc(-c2nc(-c3ccc(NC(=O)c4ccc(Br)o4)cc3)no2)cc(OC)c1OC	Mcl1-Bid inh 68
O=C(Nc1ccc(-c2nc3ccccc3s2)c(OC(=O)c2ccccc2)c1)c1ccccc1	none
Cc1ccc(S(=O)(=O)N2CCN(Cc3ccccc3C(F)(F)F)CC2)cc1	14-3-3 Bad inh 82.5
O=C(Nc1ccccc1SCC1CSc2nc3ccccc3c(=O)n21)c1ccccc1 (stereo unspecified)	none
CCc1c(C)sc(NC(=S)N2CC(C)OC(C)C2)c1C(=O)OC (stereo unspecified)	none
COc1ccc(NC(=O)CSc2ccc3ccccc3c2)cc1S(=O)(=O)N1CCCCC1	none
O=C(Nc1ccc([N+](=O)[O-])cc1)c1cc(-c2ccccn2)nc2c(Cl)cccc12	14-3-3 Bad inh 70.7
COc1ccc(N/C(=C(/C(Cl)=C(Cl)Cl)[N+](=O)[O-])n2nnc3ccccc32)cc1OC	Mcl1-Bid inh 75
CCOC(=O)c1c(NC(=O)CSc2ncnc3[nH]ncc23)sc2c1CCC(C)C2 (stereo unspecified)	none
CC(=O)c1ccc(N2CCN(C(=O)CCCn3c(=S)[nH]c4cc5c(cc4c3=O)OCO5)CC2)cc1	Mcl1-Bid inh 55.3
CC(=O)c1ccc(OCC(=O)NCc2ccc(F)cc2)cc1	none
COc1cc(/C=C2\SC(=S)N(Nc3ccccc3)C2=O)ccc1O	none
O=C(O[C@@H]1Cc2c(O)cc(O)cc2O[C@@H]1c1cc(O)c(O)c(O)c1)c1cc(O)c(O)c(O)c1	Mcl1 Noxa PPI 95
CCOC(=O)C1(C(=O)OCC)C(c2ccccc2)CC(O)N1C(C)=O (stereo unspecified)	14-3-3 Bad inh 92
O=C1c2ccccc2NC(c2ccccc2Cl)N1N=C1CCCCCC1 (stereo unspecified)	none
O=C(Nc1ccccc1)c1ccc(CSc2ncccn2)cc1	none
Cc1ccccc1CSc1ccc(-c2ccc3c(c2)OCO3)nn1	none
CCOc1ccccc1NC(=O)c1cc(-c2ccncc2)nc2c(Cl)cccc12	Mcl1-Bid inh 50.9, 14-3-3 Bad inh 72.7, NCF1 inh 39.7
CCN(C(=O)COC(=O)CNS(=O)(=O)c1ccccc1)c1ccccc1	none
CC(=O)N1N=C(c2cccc(Br)c2)OC12CCCC2	none
c1ccc(N2CCN(Cc3ccnc4ccccc34)CC2)cc1	14-3-3 Bad inh 71
O=[N+]([O-])c1ccc(NCCCNS(=O)(=O)c2ccc(Cl)cc2)c(Cl)c1	Calpain2 inh 71.2
Cc1ccc(N(CC(=O)N/N=C/c2cccnc2)S(=O)(=O)c2ccccc2)cc1	none
Cc1ccc(C(=O)COC(=O)CNC(=O)c2ccc(N3C(=O)c4ccccc4C3=O)cc2)cc1C	Mcl1 Noxa PPI 82.9
Cc1ccc(NC(=O)CN(C)C(=O)CCCN2C(=O)c3ccccc3C2=O)cc1	Calpain2 inh 60
O=C1CCCC(O)=C1Sc1ccccc1C(=O)O	none
COc1ccc(NC(=O)c2nc3nccc(C)n3n2)cn1	none
CC(C)OP(=O)(OC(C)C)C(Nc1ccccc1)c1ccc2c(c1)OCO2 (stereo unspecified)	none
CCCCCCN1C=CC(=C/C=C(\C#N)C(=O)OCC)C=C1	NCF1 inh 33.2
CCCCNC(=O)c1ccc(S(=O)(=O)c2ccc(Cl)cc2)c(NC(C)=O)c1	14-3-3 Bad inh 72.2
CC(C)(C)C(=O)OC/C(N)=N/OC(=O)c1ccc(Cl)cc1	14-3-3 Bad inh 91 (no result: Mcl-1 Bim block)
Cc1ccccc1N/C(SCc1cccc(Br)c1)=C(/C#N)C(N)=O	14-3-3 Bad inh 71[fluorescence artefact?]
COc1cc(/C=N/Nc2ccc(C(F)(F)F)cn2)cc(OC)c1O	Mcl1 Noxa PPI 57
CC(Sc1ccc2c(c1)OCCO2)C(=O)Nc1ccc(N2CCOCC2)cc1 (stereo unspecified)	none
